Laboratory results: PubChem BioAssay (NCATS)
Results filed as inconclusive are left out. The source made the active and inactive calls. Calls come from the whole dose curve.
Potency is the fitted concentration of half-maximal effect.

Experiment: Cell Viability - MRC5 (AID 434);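 note: potency reflects cytotoxicity seen as loss of intracellular ATP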
Conditions: MRC5 lung fibroblast viability, qHTS
Text: NIH Chemical Genomics Center [NCGC]
NIH Molecular Libraries Screening Centers Network [MLSCN]
National Institutes of Environmental Health Sciences [NIEHS]
National Toxicology Program [NTP]
We have developed a 1536-well cell-based assay for quantitative high throughput screening (qHTS) against a number of cell lines to determine in vitro cytotoxicity of small molecules. This particular assay uses the MRC5 cell line which is derived from normal human lung fibroblasts.
NCGC Assay Protocol Summary:
The CellTiter-Glo luminescent cell viability assay (Promega) is a homogeneous method to measure the number of viable cells in culture. The end point readout of this assay is based on quantitation of intracellular ATP, an indicator of metabolic activity, using the luciferase reaction. Luciferase catalyzes the oxidation of beetle Luciferin to oxyluciferin and light in the presence of ATP. The luminescent signal is proportional to amount of ATP present.
Using the CellTiter-Glo luminescent cell viability assay, the amount of cellular ATP was measured in the MRC5 cell line with complete culture medium following compound treatment for 40 hours. The assay was performed in opaque white Kalypsys 1536-well plates. In the screen, tamoxifen and doxorubicin were used as positive controls. Library compounds were measured for their ability to cause acute toxicity in the cell line, as reflected by a decrease in intracellular ATP levels, in a concentration-dependent manner. Data were normalized to the controls for basal activity (DMSO only) and 100% inhibition (100 uM tamoxifen). AC50 values were determined from concentration-response data modeled with the standard Hill equation.
qHTS protocol for CellTiter Glo MRC5 cellular assay
[Step] [Parameter] [Value] [Description]
1. Reagent; 5 uL; 1500 MRC5 cells/well
2. Time; 5 hr; 37 °C incubation
4. Controls; 23 nL; Tamoxifen 0.34 uM to 100 uM & Doxorubicin 0.02 nM to 100 uM
5. Time; 40 hr; 37 °C incubation
6. Reagent; 5 uL; CellTiter Glo reagent
7. Time; 20 min; Room Temperature
8. Detection; Luminescence; Viewlux plate reader
Keywords: cell viability, cytotoxicity, MRC5 cell line, luminescence, NTPHTS, NTPHTS_NCGC, NIEHS, EPA, DSSTox, MLSMR, MLSCN, NIH Roadmap, qHTS, NCGC
With `[O-][Cl+]O` the Potency was > 92 µM (inactive). In the case of `c1ccc(N=NNc2ccccc2)cc1`, the Potency is reported as > 92 µM (inactive). For `N#CCCCCC#N`, the Potency was > 92 µM (inactive). With `CC(=O)CCC(C)=O` the Potency was > 92 µM (inactive). With `Clc1cccc2ccccc12` the Potency was > 92 µM (inactive). In the case of `CC(Cl)(Cl)Cl`, the Potency is reported as > 92 µM (inactive). For `Cc1ccc(N)cc1C`, the Potency was > 92 µM (inactive). For `O=[N+]([O-])c1ccc(Cl)cc1`, the Potency was > 92 µM (inactive). For `C=CC#N`, the Potency was > 92 µM (inactive). For `CN(C)N=O`, the Potency was > 92 µM (inactive). In the case of `COc1cc(-c2ccc(N)c(OC)c2)ccc1N`, the Potency is reported as > 92 µM (inactive). With `CC12CC1(C)C(=O)N(c1cc(Cl)cc(Cl)c1)C2=O` (stereo not given) the Potency was > 92 µM (inactive). For `Oc1cccc(Cl)c1Cl`, the Potency was > 92 µM (inactive). In the case of `Oc1cc(Cl)cc(Cl)c1`, the Potency is reported as > 92 µM (inactive). For `N#CC(O)c1ccccc1` (stereo not given), the Potency was > 92 µM (inactive). In the case of `Clc1cccc(Cl)c1`, the Potency is reported as > 92 µM (inactive). With `Clc1ccc(C(c2ccccc2Cl)C(Cl)(Cl)Cl)cc1` (stereo not given) the Potency was > 92 µM (inactive). With `C=CC(=O)OCC(C)C` the Potency was > 92 µM (inactive). With `Nc1ccc(Cl)c(Cl)c1` the Potency was > 92 µM (inactive). In the case of `O=C(O)CBr`, the Potency is reported as > 92 µM (inactive). In the case of `CN(C)c1ccc(N=Nc2ccccc2)cc1`, the Potency is reported as > 92 µM (inactive). With `O=[N+]([O-])c1ccc2c3c(cccc13)CC2` the Potency was > 92 µM (inactive). In the case of `CC(C)[C@]12CC(=O)[C@H](C)[C@H]1C2`, the Potency is reported as > 92 µM (inactive). With `CCN(N=O)C(N)=O` the Potency was > 92 µM (inactive). For `ClCCBr`, the Potency was > 92 µM (inactive). In the case of `Cl/C=C/CCl`, the Potency is reported as > 92 µM (inactive). With `CC(C)[N+](=O)[O-]` the Potency was > 92 µM (inactive). In the case of `Nc1c(Cl)cc([N+](=O)[O-])cc1Cl`, the Potency is reported as > 92 µM (inactive). For `c1ccc(Nc2ccc(Nc3ccccc3)cc2)cc1`, the Potency was > 92 µM (inactive). In the case of `CSSC`, the Potency is reported as > 92 µM (inactive). In the case of `Cl/C=C\Cl`, the Potency is reported as > 92 µM (inactive). With `ClCCCCl` the Potency was > 92 µM (inactive). For `ClCCOCOCCCl`, the Potency was > 92 µM (inactive). In the case of `Cc1cccc(N)c1C`, the Potency is reported as > 92 µM (inactive). In the case of `CCOS(C)(=O)=O`, the Potency is reported as > 92 µM (inactive). In the case of `C=C(Cl)CCl`, the Potency is reported as > 92 µM (inactive). With `CCCCCOC(=O)c1ccccc1C(=O)OCCCCC` the Potency was > 92 µM (inactive). In the case of `CC(C)Br`, the Potency is reported as > 92 µM (inactive). In the case of `Oc1c(Cl)c(Cl)cc(Cl)c1Cl`, the Potency is reported as > 92 µM (inactive). With `Cc1cc(Cl)ccc1O` the Potency was > 92 µM (inactive).
